Four molecules from PubChem BioAssay (EPA / NIEHS) can be followed below.

Settings in all cases: mRNA level, 48 h; actives raise or lower the signal
Read-out in experiment [1]: matrix metalloproteinase-3 (MMP3), MMP3 (gene 4314)
The experiment is described as follows: LTEA_HepaRG_MMP3: Life Technologies and Expression Analysis (LTEA) Assay for matrix metalloproteinase-3 (MMP3) using HepaRG (AID 2283519). The essentials: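 Fluidigm-based TaqMan qRT-PCR, normalized to ACTB, GAPDH and POLR2A and fitted bidirectionally versus 0.5% DMSO, measured transcript levels. Treatment: duplicate 48 h exposures of HepaRG cells, ~100,000/well, to eight half-log concentrations topping at 100 uM.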

Read-out in experiment [2]: Paternally Expressed 10 (PEG10), PEG10 (gene 23089)
In words: LTEA_HepaRG_PEG10: Life Technologies and Expression Analysis (LTEA) Assay for Paternally Expressed 10 (PEG10) using HepaRG (AID 2283520). The essentials: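 PEG10 transcript measured by Fluidigm qRT-PCR, normalized to three housekeeping genes, in HepaRG cells treated 48 h (highest 100 uM, half-log steps, 0.5% DMSO vehicle). Cells plated 48 h before switching to serum-free induction medium.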

Read-out in experiment [3]: Nuclear factor NF-kappa-B p105 subunit (Homo sapiens) (UniProt P19838)
The experiment is described as follows: LTEA_HepaRG_NFKB1: Life Technologies and Expression Analysis (LTEA) Assay for Nuclear Factor Kappa B Subunit 1 (NFKB1) using HepaRG (AID 2283521). The essentials: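 Differentiated human HepaRG cells were exposed for 48 h in serum-free induction medium to eight concentrations (top 100 uM, half-log steps, 0.5% DMSO), in duplicate. NFKB1 mRNA was measured by TaqMan qRT-PCR, normalized to ACTB/GAPDH/POLR2A, and fitted bidirectionally against DMSO.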

Read-out in experiment [4]: Phosphatase and tensin (PTEN), PTEN (gene 5728)
The experiment is described as follows: LTEA_HepaRG_PTEN: Life Technologies and Expression Analysis (LTEA) Assay for Phosphatase and tensin (PTEN) using HepaRG (AID 2283523). The essentials: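 Read-out: TaqMan qRT-PCR of PTEN transcript, normalized to three housekeeping genes, fitted in both directions against 0.5% DMSO. Differentiated human HepaRG cultures received chemicals for 48 h, eight-point half-log series topping at 100 uM.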

Read-out in experiment [5]: solute carrier (SLC22A1), SLC22A1 (gene 6580)
In words: LTEA_HepaRG_SLC22A1: Life Technologies and Expression Analysis (LTEA) Assay for solute carrier (SLC22A1) using HepaRG (AID 2283524). The essentials: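 Transcript level of SLC22A1 quantified by qRT-PCR (normalized to three housekeeping genes) after 48 h chemical exposure of HepaRG cells, eight concentrations up to 100 µM, half-log steps, 0.5% DMSO vehicle. Gain or loss relative to DMSO fitted bidirectionally.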

Read-out in experiment [6]: Pyruvate Dehydrogenase Kinase 4 (PDK4), PDK4 (gene 5166)
The experiment is described as follows: LTEA_HepaRG_PDK4: Life Technologies and Expression Analysis (LTEA) Assay for Pyruvate Dehydrogenase Kinase 4 (PDK4) using HepaRG (AID 2283525). The essentials:
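Readout is qRT-PCR of PDK4 transcript, normalized to three housekeeping genes, with bidirectional fitting against 0.5% DMSO vehicle. Differentiated HepaRG cells were treated 48 h in serum-free induction medium, duplicate wells, eight-point half-log series topping at 100 uM.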

Read-out in experiment [7]: NAD(P)H dehydrogenase [quinone] 1 (NQO1), NQO1 (gene 1728)
In words: LTEA_HepaRG_NQO1: Life Technologies and Expression Analysis (LTEA) Assay for NAD(P)H dehydrogenase [quinone] 1 (NQO1) using HepaRG (AID 2283526). The essentials:
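NQO1 transcript induction or loss measured by TaqMan qRT-PCR, referenced to three housekeeping genes and fitted bidirectionally against 0.5% DMSO. HepaRG cultures exposed 48 h, duplicate, eight-point half-log series, top 100 uM.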

Read-out in experiment [8]: Nuclear factor erythroid 2-related factor 2 (Homo sapiens) (UniProt Q16236)
The experiment is described as follows: LTEA_HepaRG_NFE2L2: Life Technologies and Expression Analysis (LTEA) Assay for Nuclear factor erythroid 2-related factor 2 (NFE2L2) Transcription Factor using HepaRG (AID 2283527).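 On outcome: TaqMan qRT-PCR transcript level normalised to ACTB GAPDH and POLR2A housekeeping genes.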 The essentials: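 NFE2L2 transcript level was read by qRT-PCR (housekeeping ACTB/GAPDH/POLR2A normalisation) after 48 h chemical treatment of HepaRG in serum-free induction medium. Duplicate 8-point half-log curves, top 100 uM, 0.5% DMSO vehicle; up- or down-regulation fitted against vehicle.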

Read-out in experiment [9]: Signal transducer and activator of transcription 3 (Homo sapiens) (UniProt P40763)
In words: LTEA_HepaRG_STAT3: Life Technologies and Expression Analysis (LTEA) Assay for Signal transducer and activator of transcription (STAT3) using HepaRG (AID 2283529). The essentials:
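STAT3 transcript quantified by qRT-PCR against three housekeeping genes (ACTB, GAPDH, POLR2A), fitted both directions relative to DMSO. HepaRG cultures exposed 48 h to eight half-log concentrations, top 100 uM, 0.5% DMSO, serum-free induction medium.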

Read-out in experiment [10]: solute carrier (SLCO1B1), SLCO1B1 (gene 10599)
The experiment is described as follows: LTEA_HepaRG_SLCO1B1: Life Technologies and Expression Analysis (LTEA) Assay for solute carrier (SLCO1B1) using HepaRG (AID 2283530). The essentials: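 Human HepaRG cultures treated for 48 h with an eight-concentration half-log series topping at 100 uM; SLCO1B1 measured by qRT-PCR and fitted bidirectionally relative to DMSO.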

Read-out in experiment [11]: sulfotransferase 2A1 (SULT2A1), SULT2A1 (gene 6822)
In words: LTEA_HepaRG_SULT2A1: Life Technologies and Expression Analysis (LTEA) Assay for sulfotransferase 2A1 (SULT2A1) using HepaRG (AID 2283531). The essentials: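 Gene-expression endpoint in a human liver cell line: SULT2A1 mRNA change after 48 h chemical treatment, curves fitted in both directions relative to 0.5% DMSO vehicle. Concentrations spanned eight half-log steps from 100 uM.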

Read-out in experiment [12]: Transforming Growth Factor (TGFA), TGFA (gene 7039)
The experiment is described as follows: LTEA_HepaRG_TGFA: Life Technologies and Expression Analysis (LTEA) Assay for Transforming Growth Factor (TGFA) using HepaRG (AID 2283532). The essentials: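 TGFA transcript quantified by qRT-PCR (Fluidigm arrays) against three housekeeping genes, after 48 hours chemical treatment of HepaRG cells. Top concentration 100 uM with half-log dilutions, 8 points, duplicates, 0.5% DMSO.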

Read-out in experiment [13]: Transforming Growth Factor (TGFB1), TGFB1 (gene 7040)
The experiment is described as follows: LTEA_HepaRG_TGFB1: Life Technologies and Expression Analysis (LTEA) Assay for Transforming Growth Factor (TGFB1) Transporter using HepaRG (AID 2283533). The essentials:
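Eight-point concentration-response (max 100 uM, half-log) in HepaRG under serum-free induction conditions, 48 h. TGFB1 mRNA by qRT-PCR, housekeeping-normalized.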

Read-out in a further experiment: TIMP1, TIMP1 (gene 7076)
In words: LTEA_HepaRG_TIMP1: Life Technologies and Expression Analysis (LTEA) Assay for TIMP1 using HepaRG (AID 2283534).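 Further: TaqMan qRT-PCR signal normalized to ACTB GAPDH and POLR2A housekeeping genes.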 The essentials: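 TIMP1 induction or repression in HepaRG cells after 48 h chemical exposure (eight concentrations, highest 100 uM), assessed by normalized qRT-PCR with bidirectional fitting to DMSO controls.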

Read-out in experiment [14]: Tumor necrosis factor receptor 1 (TNFRSF1A), TNFRSF1A (gene 7132)
The experiment is described as follows: LTEA_HepaRG_TNFRSF1A: Life Technologies and Expression Analysis (LTEA) Assay for Tumor necrosis factor receptor 1 (TNFRSF1A) using HepaRG (AID 2283535). The essentials: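 Assay uses 48 h chemical treatment of differentiated HepaRG monolayers, tested in duplicate at eight concentrations from 100 uM downward in 0.5% DMSO. mRNA is normalized to ACTB, GAPDH and POLR2A, with induction or suppression fitted relative to vehicle.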

Read-out in experiment [15]: Cellular tumor antigen p53 (Homo sapiens) (UniProt P04637)
In words: LTEA_HepaRG_TP53: Life Technologies and Expression Analysis (LTEA) Assay for Tumor Protein P53 (TP53) using HepaRG (AID 2283537). The essentials:
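HepaRG, 48 h exposure, top 100 uM, half-log 8-point, 0.5% DMSO vehicle, duplicates. Read: TP53 mRNA by TaqMan qRT-PCR, normalised to ACTB/GAPDH/POLR2A; bidirectional fit vs DMSO.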

Read-out in experiment [16]: succinate dehydrogenase complex iron sulfur subunit B (SDHB), SDHB (gene 6390)
The experiment is described as follows: LTEA_HepaRG_SDHB: Life Technologies and Expression Analysis (LTEA) Assay for succinate dehydrogenase complex iron sulfur subunit B (SDHB) using HepaRG (AID 2283528). The essentials: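 HepaRG, 48 h exposure, 8-pt half-log series from 100 uM in 0.5% DMSO, duplicates. Readout: SDHB mRNA by Fluidigm qRT-PCR vs housekeeping genes; bidirectional fit relative to DMSO.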

Read-out in experiment [17]: Protein phosphatase 2A (PPP2R4), PTPA (gene 5524)
The experiment is described as follows: LTEA_HepaRG_PPP2R4: Life Technologies and Expression Analysis (LTEA) Assay for Protein phosphatase 2A (PPP2R4) using HepaRG (AID 2283522). The essentials: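 Expression was quantified by Fluidigm qRT-PCR normalised to three housekeeping genes after 48 h treatment. Human HepaRG cells received an 8-point series from 100 µM downward by half-logs, in duplicate with 0.5% DMSO vehicle and 1 mM phenobarbital as induction control.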

Read-out in experiment [18]: UDP glucuronosyltransferase (UGT1A1), UGT1A1 (gene 54658)
The experiment is described as follows: LTEA_HepaRG_UGT1A1: Life Technologies and Expression Analysis (LTEA) Assay for UDP glucuronosyltransferase (UGT1A1) using HepaRG (AID 2283538). The essentials: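 UGT1A1 transcript level, measured by qRT-PCR with three housekeeping genes for normalization, after 48 h treatment of human HepaRG cells (0.5% DMSO, duplicates, up to 100 uM, half-log steps, 8 points). Curves fit both directions against DMSO baseline.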

Read-out in experiment [19]: Thyroid Hormone Responsive (THRSP), THRSP (gene 7069)
The experiment is described as follows: LTEA_HepaRG_THRSP: Life Technologies and Expression Analysis (LTEA) Assay for Thyroid Hormone Responsive (THRSP) using HepaRG (AID 2283536). The essentials: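 THRSP transcript quantified by Fluidigm qRT-PCR against three housekeeping genes after 48 h chemical exposure of HepaRG cells in serum-free induction medium; eight-point half-log series, top 100 uM, 0.5% DMSO vehicle, duplicate wells.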

Activity calls are given as the source filed them. How the source made its calls: active means hit-call score of the fitted dose curve at least 0.9, where 1 is the maximum; inactive means score below 0.9.

Sequence of Signal transducer and activator of transcription 3 (Homo sapiens) (P40763 whole entry, looked up): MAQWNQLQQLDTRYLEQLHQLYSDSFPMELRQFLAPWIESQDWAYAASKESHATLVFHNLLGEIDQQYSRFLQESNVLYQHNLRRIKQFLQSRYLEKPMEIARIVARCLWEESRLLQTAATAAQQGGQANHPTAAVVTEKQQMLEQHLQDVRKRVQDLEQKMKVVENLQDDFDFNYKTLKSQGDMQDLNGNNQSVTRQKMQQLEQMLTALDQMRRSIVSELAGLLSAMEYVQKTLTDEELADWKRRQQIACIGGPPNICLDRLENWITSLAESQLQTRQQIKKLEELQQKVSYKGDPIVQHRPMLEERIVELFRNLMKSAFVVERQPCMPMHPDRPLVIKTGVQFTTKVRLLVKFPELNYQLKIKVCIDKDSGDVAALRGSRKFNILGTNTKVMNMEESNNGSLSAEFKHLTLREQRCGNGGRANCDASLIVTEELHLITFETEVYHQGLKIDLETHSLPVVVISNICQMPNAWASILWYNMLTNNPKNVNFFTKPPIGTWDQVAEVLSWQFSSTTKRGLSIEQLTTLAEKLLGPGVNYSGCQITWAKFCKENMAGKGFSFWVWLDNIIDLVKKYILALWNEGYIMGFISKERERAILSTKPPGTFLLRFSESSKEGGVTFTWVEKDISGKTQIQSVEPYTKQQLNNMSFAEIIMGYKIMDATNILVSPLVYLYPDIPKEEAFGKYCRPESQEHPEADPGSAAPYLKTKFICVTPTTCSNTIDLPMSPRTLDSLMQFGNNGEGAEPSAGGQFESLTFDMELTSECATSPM
Sequence of Nuclear factor erythroid 2-related factor 2 (Homo sapiens) (Q16236 whole entry, looked up): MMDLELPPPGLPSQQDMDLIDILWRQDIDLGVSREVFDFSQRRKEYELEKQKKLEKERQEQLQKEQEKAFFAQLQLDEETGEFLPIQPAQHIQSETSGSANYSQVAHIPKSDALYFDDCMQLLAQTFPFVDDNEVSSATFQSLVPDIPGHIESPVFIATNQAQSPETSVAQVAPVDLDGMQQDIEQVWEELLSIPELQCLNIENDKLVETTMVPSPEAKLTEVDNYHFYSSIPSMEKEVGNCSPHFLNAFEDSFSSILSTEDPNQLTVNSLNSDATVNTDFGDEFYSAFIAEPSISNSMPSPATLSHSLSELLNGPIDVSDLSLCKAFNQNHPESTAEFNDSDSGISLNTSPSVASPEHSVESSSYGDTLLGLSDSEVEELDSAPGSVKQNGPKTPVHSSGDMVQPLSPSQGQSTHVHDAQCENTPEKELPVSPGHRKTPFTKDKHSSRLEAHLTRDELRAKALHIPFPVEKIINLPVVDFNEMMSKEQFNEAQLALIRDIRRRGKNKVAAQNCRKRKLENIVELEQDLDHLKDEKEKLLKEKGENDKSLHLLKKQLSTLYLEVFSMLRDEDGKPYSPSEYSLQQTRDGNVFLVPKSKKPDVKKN
Sequence of Nuclear factor NF-kappa-B p105 subunit (Homo sapiens) (P19838 whole entry, looked up): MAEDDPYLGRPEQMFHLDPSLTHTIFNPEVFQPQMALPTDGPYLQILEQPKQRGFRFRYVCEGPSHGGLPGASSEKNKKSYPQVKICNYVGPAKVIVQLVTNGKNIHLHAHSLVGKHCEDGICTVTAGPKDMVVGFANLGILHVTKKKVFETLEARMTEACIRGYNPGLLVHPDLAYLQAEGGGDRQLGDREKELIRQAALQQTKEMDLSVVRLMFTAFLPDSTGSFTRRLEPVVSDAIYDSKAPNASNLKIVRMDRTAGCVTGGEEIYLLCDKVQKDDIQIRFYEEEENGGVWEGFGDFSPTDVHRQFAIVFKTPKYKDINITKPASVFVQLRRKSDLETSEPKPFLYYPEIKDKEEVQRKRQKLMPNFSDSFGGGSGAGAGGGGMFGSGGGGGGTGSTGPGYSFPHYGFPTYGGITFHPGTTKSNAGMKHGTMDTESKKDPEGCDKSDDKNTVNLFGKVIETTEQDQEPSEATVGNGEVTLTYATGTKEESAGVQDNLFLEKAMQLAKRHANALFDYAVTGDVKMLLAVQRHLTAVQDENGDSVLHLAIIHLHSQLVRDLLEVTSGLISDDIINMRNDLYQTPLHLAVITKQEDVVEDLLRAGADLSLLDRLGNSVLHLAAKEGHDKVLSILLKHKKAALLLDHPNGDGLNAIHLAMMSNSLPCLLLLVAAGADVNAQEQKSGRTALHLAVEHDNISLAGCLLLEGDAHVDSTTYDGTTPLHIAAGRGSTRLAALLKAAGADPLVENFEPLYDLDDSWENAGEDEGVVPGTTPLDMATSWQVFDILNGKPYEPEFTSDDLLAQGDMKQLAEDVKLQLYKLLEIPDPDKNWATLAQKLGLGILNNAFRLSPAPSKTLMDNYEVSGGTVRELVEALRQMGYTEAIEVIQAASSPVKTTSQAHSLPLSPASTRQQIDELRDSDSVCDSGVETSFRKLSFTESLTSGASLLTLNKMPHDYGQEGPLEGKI
Sequence of Cellular tumor antigen p53 (Homo sapiens) (P04637 whole entry, looked up): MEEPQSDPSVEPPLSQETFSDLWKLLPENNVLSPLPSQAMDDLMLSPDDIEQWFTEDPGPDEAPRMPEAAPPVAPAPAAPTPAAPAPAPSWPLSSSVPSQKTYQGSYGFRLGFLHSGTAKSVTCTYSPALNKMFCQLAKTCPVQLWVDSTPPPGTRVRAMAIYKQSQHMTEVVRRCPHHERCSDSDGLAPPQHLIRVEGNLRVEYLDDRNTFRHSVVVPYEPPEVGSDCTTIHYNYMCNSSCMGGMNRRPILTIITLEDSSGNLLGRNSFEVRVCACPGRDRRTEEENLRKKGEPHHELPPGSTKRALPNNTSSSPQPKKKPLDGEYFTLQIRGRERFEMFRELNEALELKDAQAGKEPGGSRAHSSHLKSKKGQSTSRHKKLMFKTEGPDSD

`CNC(=O)[C@H]1O[C@@H](n2cnc3c(NCc4cc(Cl)ccc4OCc4cc(C)no4)ncnc32)[C@H](O)[C@@H]1N`: the result in [1], in experiment [2], in experiment [3], in experiment [4], in [5] and in experiment [6] was inactive. Also, the result in experiment [7], in experiment [8], in [9], in [10], in [11] and in experiment [12] was inactive. The outcome in experiment [13] is “inactive”; in the experiment with TIMP1, TIMP1 (gene 7076), “inactive”; in experiment [14], “inactive”; in experiment [15], “inactive”.
In the case of `c1cc(-c2ccncc2)ccn1`, in experiment [1], the concentration at half-maximal activity (AC50) is 17600 nM (active). The molecule was classed as inactive in [2], in experiment [3], in experiment [4], in [5], in experiment [7] and in experiment [8]. Moreover, the molecule was classed as inactive in experiment [16], in [9], in experiment [10], in experiment [11], in experiment [12] and in experiment [13]. Moreover, the outcome with TIMP1, TIMP1 (gene 7076) was “inactive”; in [14], “inactive”; in experiment [15], “inactive”.
In the case of `O=C(OCCCCCOC(=O)c1ccccc1)c1ccccc1`, the AC50 in experiment [1] was 2230 nM (active); in experiment [3], 2080 nM (active); in experiment [17], 2430 nM (active); in experiment [4], 1850 nM (active); in experiment [6], 309 nM (active); in experiment [7] it was 1800 nM (active). Also, the AC50 in [8] was 145 nM (active); in [9] it was 7250 nM (active); in experiment [10] it was 1290 nM (active); in experiment [12] it was 1280 nM (active); in [13] it was 3000 nM (active); in experiment [14], 1990 nM (active). For the same molecule, the results for the AC50 in experiment [15] and in experiment [18] were 1310 nM (active) and 1070 nM (active), respectively. The outcome in [2] was “inactive”; in experiment [5] it was “inactive”; in [11], “inactive”; in the experiment with TIMP1, TIMP1 (gene 7076), “inactive”.
With `Nc1ccc(S(=O)(=O)c2ccc(N)cc2)cc1`, the molecule was classed as inactive in [1], in [2], in experiment [17], in experiment [4], in experiment [5] and in [7]. The result in experiment [8], in [16], in experiment [10], in experiment [11], in experiment [12] and in experiment [13] was inactive. Also, the outcome with TIMP1, TIMP1 (gene 7076) is “inactive”; in [14], “inactive”; in [19], “inactive”; in experiment [15], “inactive”; in experiment [18], “inactive”. Besides, the AC50 in [3] was 353 nM (active).

One may read the AC50 as the midpoint of the concentration-response curve, whichever way the signal moves.
